From PubChem BioAssay
Only some compounds are listed: those with a hit (about 0.3% of all), similar ones and a draw of the others.
S-ASM inh: Inhibitors of Secretory Acid Sphingomyelinase (S-ASM): qHTS; Sphingomyelin phosphodiesterase (Homo sapiens), P17405; placental ASM, HMU-PC fluorogenic substrate, 60 min; Potency, µM (highest dose often 57.5 µM), without a hit: top-dose activity change, negative = inhibition, most hits filed as inhibitors; 340,000 compounds, 0.006% hits; further: potency means the concentration at half of the fitted maximal effect
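Fluorogenic HMU-PC substrate (9 uM final) is turned over by placental ASM in 60 min at 37 C after a 10 min compound preincubation. Reaction ended by alkaline stop (pH 10), with fluorescence read at 386/447 nm.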
MmCpn inh: Inhibitors of TCP-1 ring complex (TRiC) of Methanococcus maripaludis (MmCpn): qHTS | Chaperonin Mm-Cpn (Methanococcus maripaludis) | AID 504842, 2011 | 330,000 compounds, 0.031% hits | purified Mm-Cpn ATPase, ADP Transcreener TR-FRET | Potency, µM (titrated, usually from 76.9 µM), inactives show at the highest dose activity, negative = inhibition, most hits filed as inhibitors; further: potency means the concentration at half of the fitted maximal effect; on the % scale 0 is the no-effect control and ±100 the full control effect; nearly all actives have a fitted effect of over 80% in size
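TR-FRET (320 nm excitation; 590 and 665 nm emission) reports ADP made from 10 uM ATP by 25 nM enzyme; compounds were preincubated 10 min, reaction run 30 min, both at 37°C.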
CCT chaperon mod: High-Throughput Screening for Modulators of Cytosolic Chaperonin Activity. AID 651819, 2012. 360,000 compounds, 0.3% hits. activity change, % (test concentration not listed), hits read low. purified chaperonin ATPase assay, HTRF ADP detection, 30 min; in the data active means activity change below about -30%; further: on the % scale 0 is the no-effect control and ±100 the full control effect
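Enzyme 40 or 20 nM (batch-dependent) in Tris pH 7.4/KCl/MgCl2/DTT; cpd 76 uM single point; ATP 10 uM; 30 min 37 °C; Transcreener ADP HTRF detection, 30 min RT; ratio 665/615.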
USP2a block: qHTS Assay for Inhibitors of Ubiquitin-specific Protease USP2a Using CHOP2 as the Reporter; Ubiquitin carboxyl-terminal hydrolase 2 (Homo sapiens), O75604; USP2 core, Ub-CHOP2 coupled fluorogenic reporter, 485/531; Potency, µM (series often up to 38.3 µM), inactives show at the top dose activity change, negative = inhibition, actives largely listed as inhibitors; 330,000 compounds, 0.01% hits;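 further: potency means the concentration at half of the fitted maximal effect; plate controls were DMSO wells for no effect and full inhibition by NEM control for full effect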
Target sequence (O75604 whole entry, looked up): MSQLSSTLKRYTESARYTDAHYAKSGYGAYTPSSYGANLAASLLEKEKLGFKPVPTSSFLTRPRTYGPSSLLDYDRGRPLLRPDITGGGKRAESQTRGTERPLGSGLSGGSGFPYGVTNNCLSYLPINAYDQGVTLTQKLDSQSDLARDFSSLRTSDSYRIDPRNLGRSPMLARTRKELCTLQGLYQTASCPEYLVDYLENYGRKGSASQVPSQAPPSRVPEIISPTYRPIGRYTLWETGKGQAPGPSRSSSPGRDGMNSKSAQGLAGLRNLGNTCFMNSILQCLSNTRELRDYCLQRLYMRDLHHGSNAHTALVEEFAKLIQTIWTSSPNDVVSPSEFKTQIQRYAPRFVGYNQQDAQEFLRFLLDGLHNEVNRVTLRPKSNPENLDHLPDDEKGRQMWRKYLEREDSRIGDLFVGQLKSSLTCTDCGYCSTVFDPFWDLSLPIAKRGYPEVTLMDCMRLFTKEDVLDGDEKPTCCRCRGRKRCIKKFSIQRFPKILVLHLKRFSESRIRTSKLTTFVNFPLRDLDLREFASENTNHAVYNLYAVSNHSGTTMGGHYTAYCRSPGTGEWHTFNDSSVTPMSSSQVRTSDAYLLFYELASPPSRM
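Cell-free coupled assay: 10nM USP2 core preincubated 30min RT with compound in Tris-HCl pH 8.0/CaCl2/CHAPS buffer, then 25nM Ub-CHOP2 and 25nM reporter substrate; fluorescence (Ex 485/Em 531) read after 60min RT, normalized to NEM inhibition, concentration-response curves fitted.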
An asterisk follows results filed as active; i = inactive; ? = inconclusive; . = not tested or not shown. Unless noted, the call rests on the fitted dose curve; in most records, active means well fitted curve in the direction sought with a large enough effect; inconclusive means small, poorly fitted or top-dose-only effect, or another doubt; inactive means no such curve, though single readings can be large; an effect the other way counts as inactive or inconclusive.

SMILES	S-ASM inh	MmCpn inh	CCT chaperon mod	USP2a block
CCCCCCn1nc(C(=O)N(CC(C)C)c2c(N)n(CCCC)c(=O)[nH]c2=O)c2ccccc2c1=O	0.6%	-4.8%	-1.0	3.1%
O=C(CCc1ccncc1)N1CCCC(Nc2ccc(F)c(F)c2)C1 (stereo unspecified)	7.9%	0.5%	-1.8	0.5%
COc1ccc(S(=O)(=O)Nc2ccc(NC(C)=O)cc2)cc1Br	-1.4%	-2.0%	-0.8	0.3%
CN(C)C(/C=C/Nc1ccc(F)cc1)=C(C#N)C#N	-2.4%	1.2%	-0.2	1.0%
CCc1nnc(NC(=O)CSc2nnc(CNC(=O)c3ccc(OC)c(OC)c3)o2)s1	0.1%	0.0%	-0.7	0.2%
N#Cc1nc(-c2ccc(OCc3ccccc3)cc2)oc1NCc1cccnc1	-0.6%	-0.2%	-35.9*	3.2%
c1ccc(CC2CCN(c3nc4ccccc4n4nnnc34)CC2)cc1	0.6%	0.2%	-32.1*	-1.9%
N#CC1(NC(=O)COc2cccnc2[N+](=O)[O-])CCCCC1	3.5%	1.9%	-37.7*	3.0%
O=C(O)C(Cc1cn[nH]n1)=NO	3.4%	-2.6%	-51.3*	-0.2%
COCCN(Cc1ccccc1)C(=O)c1c(C)nn(-c2ccccc2)c1C	4.1%	-1.5%	-3.8	-0.3%
COc1ccccc1Nc1ncccc1[N+](=O)[O-]	-0.8%	-1.0%	-48.5*	-0.6%
O=C(CSc1nnc2ccc(-c3ccccn3)nn12)Nc1cccc(F)c1	.	.	-44.9*	.
CCCOc1cccc(C(=O)N/N=C/c2coc3ccccc3c2=O)c1	-2.0%	0.8%	-36.7*	-0.5%
CCOC(=O)CCCCCN(Cc1ccccc1)S(=O)(=O)c1ccc([N+](=O)[O-])cc1	-1.3%	2.7%	0.1	1.6%
COC(=O)C1CCN(CCCOc2ccc(CN3CCN(c4ccc([N+](=O)[O-])cc4)CC3)cc2)CC1	-11.3%	2.6%	0.4	10.0%
N#Cc1nc(-c2ccccc2F)oc1NCCc1ccccn1	0.6%	1.0%	2.8	-3.8%
COc1ccc(/C=N/NC(=O)c2ccoc2C)cc1CN1CCN(c2ccc(F)cc2)CC1	-0.9%	1.0%	0.8	-4.9%
CCCNC(=O)CN1C(=O)COc2ccc(S(=O)(=O)N3CCCCCC3)cc21	-0.1%	2.0%	3.0	0.8%
Cc1ccc(S(=O)(=O)NCC(=O)NCc2cc(=O)n(C)c(=O)n2C)cc1	2.8%	-0.7%	1.7	4.0%
CN(C)c1ccc(N/C=C/C(=O)C(C)(C)C)cc1	1.8%	22.4µM*	-3.4	-0.3%
COc1cc(/C=C\C(=O)OCn2nnc3ccccc3c2=O)cc(OC)c1OC	-24.9%	-1.2%	-36.3*	9.7%
COC(=O)C1CCN(c2ccc([N+](=O)[O-])cc2)CC1	-4.2%	-3.3%	-65.8*	-0.9%
CSc1ccc(C2Nc3cccc4cccc(c34)N2)cc1	-15.2%	0.8%	1.5	4.3%
OCC1OC(Oc2cccc3ccccc23)C(O)C(O)C1O (stereo unspecified)	2.8%	-0.6%	-1.5	-0.7%
COc1ccc(OC)c(NC(=O)NNC(=O)c2cc3occc3[nH]2)c1	-1.4%	2.5%	-68.3*	-8.6%
SMILES	S-ASM inh	MmCpn inh	CCT chaperon mod	USP2a block
COC(=O)c1c(-c2ccc(OC)cc2)sc2ccc(-c3ccc4c(c3)OCO4)cc12	17.2%	-4.7%	-72.7*	2.6%
CN(CC(=O)Nc1ccc(Cl)c(C(F)(F)F)c1)C(=O)c1ccc2c(c1)OCCO2	-2.5%	0.9%	-81.3*	1.8%
CN(CC(=O)Nc1ccc(Cl)c(C(F)(F)F)c1)C(=O)C1CC(=O)N(c2ccc3c(c2)OCCO3)C1 (stereo unspecified)	.	.	-0.1	.
CCOC(=O)CSc1nc(C)c(CC)c(C)c1C(N)=O	0.9%	1.1%	-62.2*	1.0%
CCC(C)(C)NC(=O)C(c1ccccn1)N(C(=O)c1csnn1)c1ccc(C)cc1 (stereo unspecified)	-1.9%	-0.7%	-33.9*	7.0%
COc1cccc2ccc(CC(O)(c3ccccc3)c3ccccc3)nc12	.	.	-51.6*	.
C/C(=N\Nc1cc(-c2ccccc2)nc(-c2ccc(Br)cc2)n1)c1cccc(N)c1	-10.7%	.	-65.4*	.
CCCN1C(=O)c2ccccc2NC1c1ccc(OC)cc1OC (stereo unspecified)	101.8%	-1.0%	2.1	1.3%
CC(=O)c1c(C)nc(-c2ccc(Cl)cc2)nc1NC(=O)C(C)C	-3.4%	-0.9%	-74.4*	3.4%
Cc1ccc(CC(=O)NC(C)CCc2ccccc2)cc1 (stereo unspecified)	-0.7%	-0.5%	0.8	-1.4%
CCOC(=O)c1ccc(CN(Cc2ccccc2)S(=O)(=O)c2cccc([N+](=O)[O-])c2)cc1	-4.4%	0.3%	-32.7*	1.3%
Cc1cccc(C)c1OCC1CNC(=O)O1 (stereo unspecified)	0.7%	-2.0%	-2.8	2.3%
COc1cc(C(=O)OCn2nnc3ccccc3c2=O)cc(OC)c1OC	-0.1%	0.5%	0.4	-0.9%
Cc1ccc(OCCCC(=O)Nc2nnc(C3CCCO3)s2)c(C)c1 (stereo unspecified)	-2.4%	-0.2%	1.1	1.3%
CCS(=O)(=O)N1Cc2ccccc2CC1C(=O)Nc1cccc(OC)c1 (stereo unspecified)	1.1%	-5.2%	-48.9*	-1.0%
Cc1cc2ccccc2n1CCNC(=O)c1cccs1	-1.0%	28.2µM*	-0.7	-0.5%
COCCN1C=C2C(=O)C(C)(OC(=O)CCC(=O)OC)C(=O)C=C2C=C1C1CC1 (stereo unspecified)	19.1%	1.9%	-0.2	9.7%
C[C@H]1COC(=O)CCCC/C=C\C[C@H](CC(=O)N(CCO)Cc2ccccc2)C(=O)N1	-0.1%	0.3%	-0.7	1.8%
CCOC(=O)c1cc2c(C(F)(F)F)cc(-c3cccnc3)nc2o1	3.5%	-0.3%	-31.6*	-0.1%
Cc1cc(C)c(C#N)c(Nc2ccccc2C)n1	-0.3%	-0.2%	-0.8	-0.5%
COC(=O)c1sc2ccc(C)cc2c1C(=O)OC	4.3%	.	2.8	.
CC(=O)NC1C(=O)N=C(SCC(=O)Nc2ccc(C(F)(F)F)cc2Cl)NC1=O (stereo unspecified)	-2.5%	0.7%	-53.3*	0.5%
COc1ccc2[nH]c3c(c2c1)CNCC3	.	.	1.1	.
COc1ccc([N+](=O)[O-])cc1NC(=O)C1(c2ccc(OC)c(OC)c2)CCOCC1	-2.4%	1.7%	-93.5*	0.3%
Cc1ccc(Cn2c(C(C)Nc3nc(-c4ccc(F)cc4)cs3)nc3cc(C(=O)NCCCO)ccc32)cc1 (stereo unspecified)	?	.	-2.5	.
CC(O)(c1ccc(F)c(F)c1)c1nc(/C=C/c2ccccc2)cs1 (stereo unspecified)	.	.	-3.0	.
Cc1occc1C(=O)Nc1c(F)cc(F)cc1Br	3.0%	2.6%	1.2	1.8%
